This note sets out measurements from PubChem BioAssay (NCI).

The experiment can be described thus: NCI Yeast Anticancer Drug Screen. Data for the mgt1 strain (AID 153). The conditions noted are these: S. cerevisiae mgt1 mutant growth inhibition, hits give high values. As for the experimental part:
Growth inhibition of yeast strains with defined genetic alterations is measured as a screen for potential anti-cancer activity. Selected strains with alterations in DNA damage repair or cell cycle control were exposed to compounds and growth inhibition was measured relative to vehicle treated controls. The strain used in this assay is mgt1

About 79,000 compounds went through this panel and 15% of them were active in at least one assay; those are over-represented in the sample as a whole. A number with no mark means an inactive call. Active and inactive are the calls of the source. Cut-off read from the data, not from the text of the source: active = growth inhibition above about 70%; inactive = the rest.

With `COC(=O)c1c(C)ccc2c(O)c3c(cc12)C(=O)c1c2c(cc(O)c1C3=O)C1(C)OC(C)(O2)C(O)C(N(C)C)C1O` (stereo not given), the growth inhibition is, setting by setting: (at 1.2 µM) 0%; (at 3.7 µM) 10%; (at 11.0 µM) 23%; (at 33.0 µM) 95% (active); (at 100.0 µM) 94% (active).

Consider `NNc1ccccc1Cl`, for which the growth inhibition is 25% (at 1.2 µM); 42% (at 3.7 µM); 79% (active) (at 11.0 µM); 96% (active) (at 33.0 µM); 96% (active) (at 100.0 µM).

Turning to `CCNCC(=O)O[C@]1(CC)C(=O)OCc2c1cc1n(c2=O)Cc2cc3ccccc3nc2-1`, the growth inhibition is, setting by setting: (at 1.2 µM) 22%; (at 3.7 µM) 33%; (at 11.0 µM) 26%; (at 33.0 µM) 18%; (at 100.0 µM) 23%.

Consider `C[C@]12CCc3nonc3C1CC[C@@H]1C2CC[C@]2(C)C(=O)CCC12` (stereo not given in full), for which the growth inhibition runs as follows: (at 1.2 µM) 8%; (at 3.7 µM) 6%; (at 11.0 µM) 19%; (at 33.0 µM) 42%; (at 100.0 µM) 59%.

Take `Nc1nc(N)c2c(Cl)c(CNc3ccc(C(=O)NC(CC(=O)O)C(=O)O)cc3)ccc2n1` (stereo not given): the growth inhibition is 6% (at 1.2 µM); -3% (at 3.7 µM); -2% (at 11.0 µM); 30% (at 33.0 µM); 55% (at 100.0 µM).

As to `Nc1ccccc1C(=O)OCCc1ccccc1`, the growth inhibition by setting is: (at 1.2 µM) -74%; (at 3.7 µM) -63%; (at 11.0 µM) -62%; (at 33.0 µM) -52%; (at 100.0 µM) 96% (active).

On to `COC1CC(CC2CCC(C)C(C(C)C(=O)O)O2)OC2(OC(C)(C3CCC(C)(C4OC(C5OC(O)(CO)C(C)CC5C)CC4C)O3)CC2C)C1C` (stereo not given), for which the growth inhibition reads like this: (at 1.2 µM) 14%; (at 3.7 µM) -5%; (at 11.0 µM) 27%; (at 33.0 µM) 91% (active); (at 100.0 µM) 98% (active).

For the compound `COc1cccc2c1C(=O)c1c(O)c3c(c(O)c1C2=O)C[C@@](O)(C(C)=O)C[C@@H]3OC1CC(N)C(OC2CC(O)C(O)C(C)O2)C(C)O1` (stereo not given in full), the growth inhibition reads like this: (at 1.2 µM) -22%; (at 3.7 µM) -22%; (at 11.0 µM) -18%; (at 33.0 µM) -14%; (at 100.0 µM) -17%.
